Common to all, as to assay: DAPPL (digital affinity profiling via proximity ligation, sequencing); 10 mM Tris-HCl pH 7.5, 50 mM NaCl, 1 mM DTT, 4% glycerol, room temperature, 30 min; GST-TFs on glutathione beads, 16-mer random dsDNA library, 0.1% formaldehyde crosslink after washing; high values mean tight binding
The target of one assay is T1, FLI1 (Homo sapiens, UniProt Q01543 1-452).
T1 sequence: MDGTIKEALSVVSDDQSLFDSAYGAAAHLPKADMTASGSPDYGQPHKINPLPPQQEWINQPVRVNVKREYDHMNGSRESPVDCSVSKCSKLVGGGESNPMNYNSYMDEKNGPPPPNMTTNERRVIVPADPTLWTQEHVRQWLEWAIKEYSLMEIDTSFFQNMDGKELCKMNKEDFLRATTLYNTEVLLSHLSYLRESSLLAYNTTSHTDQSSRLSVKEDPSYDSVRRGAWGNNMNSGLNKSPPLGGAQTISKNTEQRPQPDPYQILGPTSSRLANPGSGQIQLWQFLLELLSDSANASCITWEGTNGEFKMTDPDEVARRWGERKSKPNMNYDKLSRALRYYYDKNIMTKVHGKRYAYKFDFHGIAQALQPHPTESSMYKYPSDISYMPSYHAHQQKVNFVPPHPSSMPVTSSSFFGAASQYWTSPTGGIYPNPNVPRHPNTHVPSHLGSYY
The conditions noted are these: protein: recombinant; tags: N-terminal GST; dsDNA, one strand shown. The essentials: (§1)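 Binding signal is given per hexamer as its read frequency for a factor divided by its frequency in the tag-only sample. GST-fused human transcription factors were expressed in yeast, captured on glutathione beads, barcoded with DNA and pooled with that sample, then incubated with 200 nmole of a 16-mer random double-stranded DNA library in Tris/NaCl/DTT/glycerol buffer for 30 min at room temperature. The pools were then washed, crosslinked, proximity-ligated, amplified by PCR and sequenced on an Illumina NextSeq500.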

The target of the next assay is T2, ELK1 (Homo sapiens, UniProt P19419 1-428).
T2 sequence: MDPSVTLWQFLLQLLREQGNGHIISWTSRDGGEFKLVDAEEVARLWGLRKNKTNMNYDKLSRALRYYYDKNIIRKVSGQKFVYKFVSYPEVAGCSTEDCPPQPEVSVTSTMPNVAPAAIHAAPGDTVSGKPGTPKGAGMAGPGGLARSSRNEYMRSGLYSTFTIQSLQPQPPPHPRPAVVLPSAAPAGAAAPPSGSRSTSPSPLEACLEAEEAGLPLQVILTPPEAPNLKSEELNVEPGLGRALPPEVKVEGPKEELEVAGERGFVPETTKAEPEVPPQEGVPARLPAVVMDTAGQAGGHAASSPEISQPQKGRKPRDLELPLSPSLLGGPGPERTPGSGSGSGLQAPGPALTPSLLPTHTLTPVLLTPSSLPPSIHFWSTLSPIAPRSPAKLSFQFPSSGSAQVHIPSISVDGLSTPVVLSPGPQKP
The conditions noted are these: protein: recombinant; tags: N-terminal GST; dsDNA, one strand shown. The essentials: as §1

Another assay deals with T3, GABPA (Homo sapiens, UniProt Q06546 1-454).
T3 sequence: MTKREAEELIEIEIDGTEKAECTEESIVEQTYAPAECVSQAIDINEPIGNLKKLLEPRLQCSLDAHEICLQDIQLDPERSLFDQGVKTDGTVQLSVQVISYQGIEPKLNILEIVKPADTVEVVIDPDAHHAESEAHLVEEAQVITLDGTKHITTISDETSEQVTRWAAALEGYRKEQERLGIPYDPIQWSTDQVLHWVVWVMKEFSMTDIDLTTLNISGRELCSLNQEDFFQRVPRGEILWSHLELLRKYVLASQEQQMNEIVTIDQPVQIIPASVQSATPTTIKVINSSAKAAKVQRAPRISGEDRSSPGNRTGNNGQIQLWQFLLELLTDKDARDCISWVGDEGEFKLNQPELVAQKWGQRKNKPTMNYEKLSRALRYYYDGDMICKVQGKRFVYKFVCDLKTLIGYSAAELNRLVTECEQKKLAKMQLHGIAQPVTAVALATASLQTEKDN
The conditions noted are these: protein: recombinant; tags: N-terminal GST; dsDNA, one strand shown. The essentials: as §1

For a further assay, the target named is T4, ERG (Homo sapiens, UniProt P11308 1-479).
T4 sequence: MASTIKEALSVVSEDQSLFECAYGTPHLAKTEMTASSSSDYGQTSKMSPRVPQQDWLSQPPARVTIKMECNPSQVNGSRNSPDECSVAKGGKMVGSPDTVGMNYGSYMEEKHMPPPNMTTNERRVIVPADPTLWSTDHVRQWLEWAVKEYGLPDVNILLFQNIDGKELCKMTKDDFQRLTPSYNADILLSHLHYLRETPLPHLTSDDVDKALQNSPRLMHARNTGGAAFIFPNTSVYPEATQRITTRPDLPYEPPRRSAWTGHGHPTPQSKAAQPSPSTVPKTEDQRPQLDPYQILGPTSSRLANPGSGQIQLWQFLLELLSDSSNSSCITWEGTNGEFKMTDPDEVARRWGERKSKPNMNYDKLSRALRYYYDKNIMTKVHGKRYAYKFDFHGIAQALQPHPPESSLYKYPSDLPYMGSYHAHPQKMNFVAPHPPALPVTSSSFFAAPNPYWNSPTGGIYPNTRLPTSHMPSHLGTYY
To be noted: protein: recombinant; tags: N-terminal GST; dsDNA, one strand shown. The essentials: as §1

The next assay addresses ELF1 (Homo sapiens, UniProt P32519 1-619). To be noted: protein: recombinant; tags: N-terminal GST; dsDNA, one strand shown. The essentials:
as §1

In the next assay the target is T5, EHF (Homo sapiens, UniProt Q9NZC4 1-300).
T5 sequence: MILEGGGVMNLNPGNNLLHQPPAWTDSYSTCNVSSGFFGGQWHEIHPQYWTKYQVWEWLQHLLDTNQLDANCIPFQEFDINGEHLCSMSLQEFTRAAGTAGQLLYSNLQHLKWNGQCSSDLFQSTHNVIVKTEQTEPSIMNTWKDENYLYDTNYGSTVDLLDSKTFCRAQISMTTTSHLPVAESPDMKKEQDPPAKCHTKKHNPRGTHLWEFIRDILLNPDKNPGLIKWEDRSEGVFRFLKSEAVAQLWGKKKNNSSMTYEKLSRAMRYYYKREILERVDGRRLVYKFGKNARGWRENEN
To be noted: protein: recombinant; tags: N-terminal GST; dsDNA, one strand shown. The essentials:
as §1

In the next assay the target is SPI1 (Homo sapiens, UniProt P17947 1-270). The conditions noted are these: protein: recombinant; tags: N-terminal GST; dsDNA, one strand shown. The essentials: as §1
In the next assay the target is SPIB (Homo sapiens, UniProt Q01892 1-262). The conditions noted are these: protein: recombinant; tags: N-terminal GST; dsDNA, one strand shown. The essentials: as §1
SPIB, sequence (Q01892 whole entry): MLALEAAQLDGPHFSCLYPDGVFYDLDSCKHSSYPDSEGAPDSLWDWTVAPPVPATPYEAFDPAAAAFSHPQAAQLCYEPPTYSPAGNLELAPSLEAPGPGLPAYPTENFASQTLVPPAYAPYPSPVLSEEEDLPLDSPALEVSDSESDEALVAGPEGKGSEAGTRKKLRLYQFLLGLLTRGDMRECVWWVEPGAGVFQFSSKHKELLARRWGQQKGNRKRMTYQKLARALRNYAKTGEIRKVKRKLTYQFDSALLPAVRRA
For a further assay, the target named is T6, ELK3 (Homo sapiens, UniProt P41970 1-407).
T6 sequence: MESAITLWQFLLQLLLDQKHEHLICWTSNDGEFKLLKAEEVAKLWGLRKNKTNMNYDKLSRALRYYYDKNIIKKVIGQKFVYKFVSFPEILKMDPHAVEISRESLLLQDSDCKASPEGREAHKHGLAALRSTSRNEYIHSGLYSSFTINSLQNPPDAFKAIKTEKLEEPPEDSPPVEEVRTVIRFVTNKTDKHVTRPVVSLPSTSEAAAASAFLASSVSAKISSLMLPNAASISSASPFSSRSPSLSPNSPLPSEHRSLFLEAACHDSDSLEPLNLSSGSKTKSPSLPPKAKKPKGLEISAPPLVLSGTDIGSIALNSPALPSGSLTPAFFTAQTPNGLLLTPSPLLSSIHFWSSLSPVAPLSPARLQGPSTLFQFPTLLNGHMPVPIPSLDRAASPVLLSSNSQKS
To be noted: protein: recombinant; tags: N-terminal GST; dsDNA, one strand shown. The essentials:
as §1

A further assay deals with T7, FEV (Homo sapiens, UniProt Q99581 1-238).
T7 sequence: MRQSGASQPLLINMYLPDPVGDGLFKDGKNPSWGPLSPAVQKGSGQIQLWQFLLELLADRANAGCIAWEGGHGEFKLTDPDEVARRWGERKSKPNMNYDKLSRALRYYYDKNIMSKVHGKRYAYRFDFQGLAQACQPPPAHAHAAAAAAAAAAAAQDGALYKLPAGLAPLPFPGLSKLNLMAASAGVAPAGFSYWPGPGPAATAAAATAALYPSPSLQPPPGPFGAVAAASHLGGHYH
The conditions noted are these: protein: recombinant; tags: N-terminal GST; dsDNA, one strand shown. The essentials:
as §1

For another assay, the target named is ETV5 (Homo sapiens, UniProt P41161 1-510). The conditions noted are these: protein: recombinant; tags: N-terminal GST; dsDNA, one strand shown. The essentials:
as §1

Another assay addresses HSF1 (Homo sapiens, UniProt Q00613 1-529). To be noted: protein: recombinant; tags: N-terminal GST; chain copies: 3; dsDNA, one strand shown. The essentials: as §1
The target in a further assay is T8, SPIC (Homo sapiens, UniProt Q8N5J4 1-248).
T8 sequence: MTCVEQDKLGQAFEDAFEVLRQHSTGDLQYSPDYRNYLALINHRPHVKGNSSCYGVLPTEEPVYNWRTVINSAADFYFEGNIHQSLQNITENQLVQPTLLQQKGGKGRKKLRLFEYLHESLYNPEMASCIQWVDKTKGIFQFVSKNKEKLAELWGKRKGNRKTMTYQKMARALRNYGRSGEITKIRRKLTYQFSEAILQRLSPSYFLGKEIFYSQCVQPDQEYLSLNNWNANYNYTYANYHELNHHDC
To be noted: protein: recombinant; tags: N-terminal GST; dsDNA, one strand shown. The essentials: as §1

The target of another assay is ELF4 (Homo sapiens, UniProt Q99607 1-663). To be noted: protein: recombinant; tags: N-terminal GST; dsDNA, one strand shown. The essentials:
as §1

The target of a further assay is T9, ELK4 (Homo sapiens, UniProt P28324-2 1-405).
T9 sequence: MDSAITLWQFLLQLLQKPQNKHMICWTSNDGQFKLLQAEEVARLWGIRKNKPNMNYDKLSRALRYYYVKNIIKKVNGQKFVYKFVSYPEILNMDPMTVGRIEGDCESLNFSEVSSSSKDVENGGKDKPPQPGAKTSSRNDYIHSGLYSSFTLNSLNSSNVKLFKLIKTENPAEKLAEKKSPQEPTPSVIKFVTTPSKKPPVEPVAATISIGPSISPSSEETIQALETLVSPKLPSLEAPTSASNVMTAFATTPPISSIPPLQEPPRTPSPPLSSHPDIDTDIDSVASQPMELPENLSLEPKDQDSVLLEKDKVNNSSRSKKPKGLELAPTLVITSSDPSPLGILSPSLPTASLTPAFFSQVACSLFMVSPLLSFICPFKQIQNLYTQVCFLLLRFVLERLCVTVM
To be noted: protein: recombinant; tags: N-terminal GST; dsDNA, one strand shown. The essentials:
as §1

The target of the next assay is T10, ETV2 (Homo sapiens, UniProt O00321 1-342).
T10 sequence: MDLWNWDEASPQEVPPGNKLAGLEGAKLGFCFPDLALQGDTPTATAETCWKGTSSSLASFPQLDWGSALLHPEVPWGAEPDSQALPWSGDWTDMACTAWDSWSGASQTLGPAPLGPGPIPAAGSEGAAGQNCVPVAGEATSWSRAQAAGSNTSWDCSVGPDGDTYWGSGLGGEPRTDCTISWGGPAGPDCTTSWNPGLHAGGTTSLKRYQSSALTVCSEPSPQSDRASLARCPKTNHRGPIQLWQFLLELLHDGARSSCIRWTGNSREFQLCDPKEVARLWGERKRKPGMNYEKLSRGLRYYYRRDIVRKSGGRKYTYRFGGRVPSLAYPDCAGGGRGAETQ
To be noted: protein: recombinant; tags: N-terminal GST; dsDNA, one strand shown. The essentials: as §1

The next assay addresses T11, ELF3 (Homo sapiens, UniProt P78545 1-371).
T11 sequence: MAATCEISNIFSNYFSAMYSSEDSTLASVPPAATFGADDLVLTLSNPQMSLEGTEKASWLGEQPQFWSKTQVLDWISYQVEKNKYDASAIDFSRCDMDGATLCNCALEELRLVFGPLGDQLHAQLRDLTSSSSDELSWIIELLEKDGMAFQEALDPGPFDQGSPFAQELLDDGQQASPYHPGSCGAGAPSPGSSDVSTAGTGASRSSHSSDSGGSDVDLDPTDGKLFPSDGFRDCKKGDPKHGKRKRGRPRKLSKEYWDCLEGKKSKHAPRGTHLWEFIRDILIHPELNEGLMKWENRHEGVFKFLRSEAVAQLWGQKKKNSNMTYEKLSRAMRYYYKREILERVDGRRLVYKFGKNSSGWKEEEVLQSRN
The conditions noted are these: protein: recombinant; tags: N-terminal GST; dsDNA, one strand shown. The essentials: as §1

A further assay addresses CRX (Homo sapiens, UniProt O43186 1-299). The conditions noted are these: protein: recombinant; tags: N-terminal GST; dsDNA, one strand shown. The essentials: as §1
The target in the next assay is ETV1 (Homo sapiens, UniProt P50549 1-477). To be noted: protein: recombinant; tags: N-terminal GST; dsDNA, one strand shown. The essentials: as §1
ETV1, sequence (P50549 whole entry): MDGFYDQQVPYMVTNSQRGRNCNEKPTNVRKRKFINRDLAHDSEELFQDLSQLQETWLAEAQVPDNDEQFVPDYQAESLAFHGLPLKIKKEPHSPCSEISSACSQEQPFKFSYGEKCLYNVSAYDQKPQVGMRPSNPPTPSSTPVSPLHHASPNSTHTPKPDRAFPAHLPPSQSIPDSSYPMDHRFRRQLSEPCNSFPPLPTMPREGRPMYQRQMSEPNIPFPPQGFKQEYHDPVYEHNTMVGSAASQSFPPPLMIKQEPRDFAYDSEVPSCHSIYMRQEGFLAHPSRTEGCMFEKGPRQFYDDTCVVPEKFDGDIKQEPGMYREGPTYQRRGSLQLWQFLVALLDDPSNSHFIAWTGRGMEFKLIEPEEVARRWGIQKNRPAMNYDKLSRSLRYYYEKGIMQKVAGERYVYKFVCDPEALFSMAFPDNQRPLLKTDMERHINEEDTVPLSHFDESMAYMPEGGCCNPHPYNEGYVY

ELF1, sequence (P32519 whole entry): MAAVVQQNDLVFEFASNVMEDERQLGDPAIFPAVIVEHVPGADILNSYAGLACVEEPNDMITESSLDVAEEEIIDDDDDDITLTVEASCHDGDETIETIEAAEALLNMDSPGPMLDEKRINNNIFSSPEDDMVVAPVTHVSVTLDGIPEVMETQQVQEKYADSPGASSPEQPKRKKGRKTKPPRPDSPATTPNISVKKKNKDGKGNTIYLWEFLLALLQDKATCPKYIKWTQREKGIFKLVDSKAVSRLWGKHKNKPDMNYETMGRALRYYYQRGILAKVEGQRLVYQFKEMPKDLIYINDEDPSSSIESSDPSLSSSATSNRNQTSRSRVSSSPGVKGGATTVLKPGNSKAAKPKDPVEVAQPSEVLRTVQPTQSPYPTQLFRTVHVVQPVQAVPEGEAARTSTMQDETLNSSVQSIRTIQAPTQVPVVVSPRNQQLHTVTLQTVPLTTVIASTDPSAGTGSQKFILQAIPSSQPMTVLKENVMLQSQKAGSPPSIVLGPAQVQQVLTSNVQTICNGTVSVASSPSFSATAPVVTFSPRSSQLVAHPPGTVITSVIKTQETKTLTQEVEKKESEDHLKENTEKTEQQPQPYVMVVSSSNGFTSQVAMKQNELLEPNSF
ELF4, sequence (Q99607 whole entry): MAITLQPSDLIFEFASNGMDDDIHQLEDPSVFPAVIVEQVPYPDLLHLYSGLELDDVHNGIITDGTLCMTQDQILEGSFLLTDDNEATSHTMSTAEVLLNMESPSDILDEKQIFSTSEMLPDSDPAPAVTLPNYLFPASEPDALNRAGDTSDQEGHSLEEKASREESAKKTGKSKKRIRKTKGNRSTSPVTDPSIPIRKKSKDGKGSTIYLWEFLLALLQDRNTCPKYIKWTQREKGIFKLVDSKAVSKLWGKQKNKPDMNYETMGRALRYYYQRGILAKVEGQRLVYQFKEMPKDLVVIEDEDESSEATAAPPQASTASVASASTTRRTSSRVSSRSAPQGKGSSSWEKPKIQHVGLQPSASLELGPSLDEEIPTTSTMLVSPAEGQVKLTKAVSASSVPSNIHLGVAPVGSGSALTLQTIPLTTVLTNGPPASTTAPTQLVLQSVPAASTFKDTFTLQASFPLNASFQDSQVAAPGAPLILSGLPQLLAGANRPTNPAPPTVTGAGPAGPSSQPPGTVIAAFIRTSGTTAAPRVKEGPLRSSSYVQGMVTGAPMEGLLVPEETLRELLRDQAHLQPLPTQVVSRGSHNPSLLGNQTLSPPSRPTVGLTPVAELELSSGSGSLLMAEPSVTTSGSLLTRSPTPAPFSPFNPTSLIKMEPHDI
CRX, sequence (O43186 whole entry): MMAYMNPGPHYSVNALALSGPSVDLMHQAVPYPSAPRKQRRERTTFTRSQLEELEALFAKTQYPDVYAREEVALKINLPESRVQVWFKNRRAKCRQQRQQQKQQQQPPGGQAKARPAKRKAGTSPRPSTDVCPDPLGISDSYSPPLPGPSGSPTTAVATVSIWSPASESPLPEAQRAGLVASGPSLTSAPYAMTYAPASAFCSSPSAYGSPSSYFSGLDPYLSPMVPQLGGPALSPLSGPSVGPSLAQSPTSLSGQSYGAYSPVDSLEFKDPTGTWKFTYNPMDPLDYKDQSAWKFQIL
ETV5, sequence (P41161 whole entry): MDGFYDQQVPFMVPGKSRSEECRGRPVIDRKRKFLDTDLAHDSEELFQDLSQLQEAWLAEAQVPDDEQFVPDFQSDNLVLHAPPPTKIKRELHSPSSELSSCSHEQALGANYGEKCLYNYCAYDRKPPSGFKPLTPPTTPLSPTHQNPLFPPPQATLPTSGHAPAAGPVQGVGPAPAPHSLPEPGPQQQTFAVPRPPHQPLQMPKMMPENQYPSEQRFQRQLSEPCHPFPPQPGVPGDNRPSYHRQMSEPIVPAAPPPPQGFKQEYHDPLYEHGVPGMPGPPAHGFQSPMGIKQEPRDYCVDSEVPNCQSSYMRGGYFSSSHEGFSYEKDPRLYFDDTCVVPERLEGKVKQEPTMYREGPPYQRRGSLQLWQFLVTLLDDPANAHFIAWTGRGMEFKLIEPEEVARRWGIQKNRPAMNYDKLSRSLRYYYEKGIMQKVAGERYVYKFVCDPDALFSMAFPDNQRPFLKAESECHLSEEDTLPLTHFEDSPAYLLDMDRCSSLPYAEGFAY
HSF1, sequence (Q00613 whole entry): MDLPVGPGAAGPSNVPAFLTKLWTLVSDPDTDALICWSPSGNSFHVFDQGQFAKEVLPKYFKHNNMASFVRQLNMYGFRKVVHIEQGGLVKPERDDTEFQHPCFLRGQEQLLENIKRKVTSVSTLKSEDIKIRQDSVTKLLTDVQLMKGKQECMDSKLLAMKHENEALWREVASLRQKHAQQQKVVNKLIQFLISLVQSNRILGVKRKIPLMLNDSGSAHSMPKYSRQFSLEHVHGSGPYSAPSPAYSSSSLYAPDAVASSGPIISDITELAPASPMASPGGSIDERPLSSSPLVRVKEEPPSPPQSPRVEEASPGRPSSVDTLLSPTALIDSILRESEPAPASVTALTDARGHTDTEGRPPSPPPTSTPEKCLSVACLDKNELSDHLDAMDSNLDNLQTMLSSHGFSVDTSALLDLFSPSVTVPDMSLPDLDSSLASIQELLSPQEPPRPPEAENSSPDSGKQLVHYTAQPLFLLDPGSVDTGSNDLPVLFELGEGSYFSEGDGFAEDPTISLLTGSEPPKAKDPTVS

For the sequence ATGATT, the binding signal was 1.22 fold enrichment (6-mer frequency, TF over GST control) with FLI1; 1.25 fold enrichment (6-mer frequency, TF over GST control) with ELK1; 1.37 fold enrichment (6-mer frequency, TF over GST control) with GABPA; 1.21 fold enrichment (6-mer frequency, TF over GST control) with ERG; 1.21 fold enrichment (6-mer frequency, TF over GST control) in the assay with ELF1; 1.22 fold enrichment (6-mer frequency, TF over GST control) in the assay with EHF. The binding signal was 1.17 fold enrichment (6-mer frequency, TF over GST control) with SPI1; 1.22 fold enrichment (6-mer frequency, TF over GST control) with SPIB; 1.09 fold enrichment (6-mer frequency, TF over GST control) with ELK3; 1.15 fold enrichment (6-mer frequency, TF over GST control) with FEV; 1.18 fold enrichment (6-mer frequency, TF over GST control) with ETV5; 1.33 fold enrichment (6-mer frequency, TF over GST control) in the assay with HSF1. The binding signal is 1.17 fold enrichment (6-mer frequency, TF over GST control) with SPIC; 1.12 fold enrichment (6-mer frequency, TF over GST control) with ELF4; 1.21 fold enrichment (6-mer frequency, TF over GST control) with ELK4; 1.26 fold enrichment (6-mer frequency, TF over GST control) with ETV2; 1.12 fold enrichment (6-mer frequency, TF over GST control) in the assay with ELF3; 1.58 fold enrichment (6-mer frequency, TF over GST control) in the assay with CRX. Moreover, the binding signal with ETV1 was 1.19 fold enrichment (6-mer frequency, TF over GST control).

Source of the values: article PMC7862700, “An all-to-all approach to the identification of sequence-specific readers for epigenetic DNA modifications on cytosine”.
